SMILES strings stand for the structures. The source made the active and inactive calls.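 How the source made its calls, unless noted: active means compounds that lower survival of DLD-1 colon cancer cells in the luminescence readout, no cutoff given; inactive means the rest.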

Viability decrease (inhibition) data for 39 molecules are collected here from PubChem BioAssay.

The nature of one test: CellTiter-Glo luminescent readout of SW480 viability loss, NPC library primary (AID 1117343;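 active means compounds that lower viability of the colon cancer cells in the luminescence readout, with no numeric limit stated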). The settings on record: CellTiter-Glo luminescence; at 20 µM (top of the series).
Regarding `CCCc1nc2c(C)cc(-c3nc4ccccc4n3C)cc2n1Cc1ccc(-c2ccccc2C(=O)O)cc1`, the viability decrease (inhibition) is 94.1% (active).
Still for that read-out and setting: in the case of `CC(=O)CC(c1ccccc1)c1c(O)c2ccccc2oc1=O` (stereo not given) it was 32.5% (inactive); in that of `NS(=O)(=O)c1cc2c(cc1Cl)NCNS2(=O)=O`, 5.4% (inactive); in that of `CS(=O)(=O)OCCCCOS(C)(=O)=O`, 31.8% (inactive).
On the same count and under the same terms, the value for `CCOC(=O)C1=C(C)NC(C)=C(C(=O)OC)C1c1cccc([N+](=O)[O-])c1` (stereo not given) was 52.4% (active).
Turning to `COc1ccccc1OCCNCC(O)COc1cccc2[nH]c3ccccc3c12` (stereo not given), the viability decrease (inhibition) was 112% (active).
Same read-out and setting: in the case of `O=C(O)CCCc1ccccc1` it was 12.5% (inactive); in that of `NNCCc1ccccc1`, -14.5% (inactive); in that of `CC1Cc2ccccc2N1NC(=O)c1ccc(Cl)c(S(N)(=O)=O)c1` (stereo not given), -2.3% (inactive).
Still for that read-out and setting: the value for `CC(C)Cc1ccc(C(C)C(=O)O)cc1` (stereo not given) was 21.6% (inactive); that for `N[C@@H]1CONC1=O` was -6.2% (inactive).
On the same count and under the same terms, the value for `CCN(Cc1ccncc1)C(=O)C(CO)c1ccccc1` (stereo not given) was 12% (inactive); that for `CCCc1cc(=O)[nH]c(=S)[nH]1` was -1.9% (inactive); that for `O=C(O)c1cccnc1` was 37.9% (inactive).
Regarding `CC(C[N+](C)(C)C)OC(N)=O` (stereo not given), the viability decrease (inhibition) was -11.8% (inactive).
For the molecule `COc1ccc(Cl)cc1C(=O)NCCc1ccc(S(=O)(=O)NC(=O)NC2CCCCC2)cc1`, the viability decrease (inhibition) is 72.3% (active).
`N[C@@H](Cc1cc(I)c(Oc2cc(I)c(O)c(I)c2)c(I)c1)C(=O)O`: the viability decrease (inhibition) is 26% (inactive).
`CC1(C)O[C@@H]2[C@@H](CO[C@@]3(COS(N)(=O)=O)OC(C)(C)O[C@@H]23)O1`: the viability decrease (inhibition) is -0.9% (inactive).
On the same count and under the same terms, the value for `COCCOC(=O)C1=C(C)NC(C)=C(C(=O)OC(C)C)C1c1cccc([N+](=O)[O-])c1` (stereo not given) was 55.7% (active); that for `NNC(=O)c1ccncc1` was 10.1% (inactive).

A short description of the next test: decreased DLD-1 cellular survival, CellTiter-Glo luminescent readout, NPC compound collection, primary HTS (AID 1117346). The settings on record: DLD-1 viability, CellTiter-Glo luminescence; at 20 µM (top of the series). On the technique in general: Cellular ATP, detected with luciferase, serves as a proxy for viable cell number.
As for `CC12CC3CC(C)(C1)CC(N)(C3)C2`, the viability decrease (inhibition) was 0.65% (inactive).
Still for that read-out and setting: the value for `CC(=O)OCC(CCn1cnc2cnc(N)nc21)COC(C)=O` was -9.1% (inactive); that for `S=c1nc[nH]c2nc[nH]c12` was 79.1% (active).
On the same count and under the same terms, the value for `Oc1c(Cl)cc(Cl)c2cccnc12` was 90% (active).
On the same count and under the same terms, the value for `CC1=NS(=O)(=O)c2cc(Cl)ccc2N1` was 1.1% (inactive); that for `OC(Cn1cncn1)(Cn1cncn1)c1ccc(F)cc1F` was 2.4% (inactive).
Turning to `NCCc1ccc(O)c(O)c1`, the viability decrease (inhibition) is 11.6% (inactive).
On the same count and under the same terms, in the case of `CN=C(NC#N)NCCSCc1nc[nH]c1C` it was 1.2% (inactive); in that of `COc1c(N2CCNC(C)C2)c(F)cc2c(=O)c(C(=O)O)cn(C3CC3)c12` (stereo not given), -9.8% (inactive); in that of `CC1COc2c(N3CCN(C)CC3)c(F)cc3c(=O)c(C(=O)O)cn1c23` (stereo not given), -8.7% (inactive).
The same measure, in the same setting: the value for `O=C(C1CCCCC1)N1CC(=O)N2CCc3ccccc3C2C1` (stereo not given) was -16.7% (inactive).
On the same count and under the same terms, the value for `CCc1cc(C(N)=S)ccn1` was -11% (inactive); that for `CC1=C(/C=C/C(C)=C/C=C/C(C)=C/C(=O)O)C(C)(C)CCC1` was 104% (active); that for `CCCCNc1cc(C(=O)O)cc(S(N)(=O)=O)c1Oc1ccccc1` was -4.2% (inactive).
Consider `O=c1[nH]cnc2[nH]ncc12`, for which the viability decrease (inhibition) is -0.95% (inactive).
Same read-out and setting: the value for `O=C1c2c(O)ccc(O)c2C(=O)c2c(NCCNCCO)ccc(NCCNCCO)c21` was 96.1% (active); that for `O=C(O)c1cc(=O)c2c(OCC(O)COc3cccc4oc(C(=O)O)cc(=O)c34)cccc2o1` was -7.8% (inactive); that for `CC(C)C(=O)Nc1ccc([N+](=O)[O-])c(C(F)(F)F)c1` was -3.7% (inactive).
Same read-out and setting: the value for `CC(COc1ccccc1)N(CCCl)Cc1ccccc1` (stereo not given) was -2.9% (inactive); that for `CCCc1nc2c(C)cc(-c3nc4ccccc4n3C)cc2n1Cc1ccc(-c2ccccc2C(=O)O)cc1` was 36.3% (inactive); that for `CC(=O)CC(c1ccccc1)c1c(O)c2ccccc2oc1=O` (stereo not given) was 7% (inactive).
Still for that read-out and setting: in the case of `NS(=O)(=O)c1cc2c(cc1Cl)NCNS2(=O)=O` it was -1% (inactive); in that of `CS(=O)(=O)OCCCCOS(C)(=O)=O`, -11% (inactive); in that of `CCOC(=O)C1=C(C)NC(C)=C(C(=O)OC)C1c1cccc([N+](=O)[O-])c1` (stereo not given), 40.9% (inactive).
Consider `COc1ccccc1OCCNCC(O)COc1cccc2[nH]c3ccccc3c12` (stereo not given), for which the viability decrease (inhibition) is 90.5% (active).
As to `O=C(O)CCCc1ccccc1`, the viability decrease (inhibition) is -3.9% (inactive).
Same read-out and setting: the value for `NNCCc1ccccc1` was 7.4% (inactive); that for `CC1Cc2ccccc2N1NC(=O)c1ccc(Cl)c(S(N)(=O)=O)c1` (stereo not given) was 3.8% (inactive).
For `CC(C)Cc1ccc(C(C)C(=O)O)cc1` (stereo not given), the viability decrease (inhibition) was 16.6% (inactive).
Same read-out and setting: in the case of `N[C@@H]1CONC1=O` it was -14.1% (inactive).
